Assay results as given in PubChem BioAssay.
A number with no mark means an inactive call.

The molecules below were run against NADPH oxidase 2 (Homo sapiens) (UniProt P04839) (assay: compounds shifting NOX2 Amplex Red fluorescence – cell-based, HEK293-NOX2, PMA-stimulated, NOX inhibitor project, primary screen (AID 1159; also: test concentration not given here)). Conditions: 45 min, higher = more signal, called active from +8 up or from −8 down.
Chain of NADPH oxidase 2 (Homo sapiens) (P04839 whole entry, looked up): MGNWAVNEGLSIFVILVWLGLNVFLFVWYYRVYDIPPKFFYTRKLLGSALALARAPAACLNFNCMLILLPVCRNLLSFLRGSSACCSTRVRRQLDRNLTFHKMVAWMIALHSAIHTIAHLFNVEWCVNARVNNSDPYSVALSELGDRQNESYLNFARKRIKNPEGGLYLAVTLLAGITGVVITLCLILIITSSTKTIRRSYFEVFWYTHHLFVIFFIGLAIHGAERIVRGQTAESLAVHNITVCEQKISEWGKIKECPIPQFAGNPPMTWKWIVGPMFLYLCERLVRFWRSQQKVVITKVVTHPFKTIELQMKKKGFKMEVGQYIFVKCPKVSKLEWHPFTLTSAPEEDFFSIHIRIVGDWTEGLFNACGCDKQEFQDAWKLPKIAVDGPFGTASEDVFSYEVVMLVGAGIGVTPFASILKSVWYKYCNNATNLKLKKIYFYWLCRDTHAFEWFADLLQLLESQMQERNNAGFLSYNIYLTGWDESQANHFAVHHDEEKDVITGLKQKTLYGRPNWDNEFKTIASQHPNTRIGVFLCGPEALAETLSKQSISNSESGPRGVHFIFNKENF
In the case of `COC(=O)C=C(CC(O)c1cccc(Cl)c1)OC` (stereo not given), the z-score is reported as 0.0865.
`COC(=O)[C@@]1(Cc2ccccc2)[C@H]2c3cc(C(=O)N4CCCC4)n(CC4CC4)c3C[C@H]2CN1C(=O)c1ccccc1` gave a z-score of -0.295.
`COCCOC(=O)N1C(=O)[C@@]2(c3cc(C#CCCO)ccc31)[C@H](c1ccc(OCCO)cc1)N1[C@H](c3ccccc3)[C@H](c3ccccc3)OC(=O)[C@H]1[C@@H]2C(=O)N1CCN(c2ncccn2)CC1` was tested, and the z-score was 1.89.
For `COC(=O)[C@@]1(Cc2ccc(F)cc2)[C@H]2c3cc(C(=O)N(C)C)n(Cc4ccc(S(C)(=O)=O)cc4)c3C[C@H]2CN1C(=O)c1ccccc1`, the z-score was 0.713.
Work on `CCC(CC)C(O)C1C=CC2C(=O)N(C)C(=O)C2N1Nc1ccccc1` (stereo not given) yielded a z-score of -1.73.
With `C=CCNC(=O)[C@@H]1[C@H]2C(=O)O[C@H](c3ccccc3)[C@H](c3ccccc3)N2[C@H](c2ccc(OCCO)cc2)[C@@]12C(=O)Nc1ccc(C#CCCO)cc12` the z-score was 1.67.
`O=C(NCc1ccc(F)cc1)[C@H]1C[C@H]2C(=O)N[C@@H](Cc3ccccc3)C(=O)N2[C@H]1c1ccc(O)cc1` gave a z-score of 0.171.
For `COC(=O)[C@@]1(Cc2ccc(F)cc2)[C@H]2c3cc(C(=O)N4CCCC4)n(Cc4cc(C)n(C)n4)c3C[C@H]2CN1C(=O)c1ccccc1`, the z-score was 1.16.
`C=CC[C@]1(C(=O)N2CCCCC2)N=C(c2ccc(OCCCO)cc2)O[C@H]1c1ccccc1` showed a z-score of 0.186.
In the case of `CN1C(=O)C2C=CC(C(O)C3CCCCC3)N(Nc3ccc([N+](=O)[O-])cc3[N+](=O)[O-])C2C1=O` (stereo not given), the z-score is reported as -1.18.
